# Data published in PubChem BioAssay (EPA / NIEHS).
# Activity calls are given as the source filed them. Rule for the calls: active = hit-call score of the fitted dose curve at least 0.9, where 1 is the maximum; inactive = score below 0.9.
# What was measured:
# [1] = ATG_GLI_CIS: Attagene CIS-FACTORIAL HepG2 Assay for human Zinc Finger Protein GLI1 (AID 2282945); conditions: HepG2, Attagene cis-factorial reporter mRNA, GLI element; actives raise or lower the signal
# Summary of the method: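 Bidirectional curve fits relative to DMSO, using reporter mRNA levels from RT-PCR plus capillary electrophoresis. Cells were HepG2 transiently carrying cis-regulated reporter constructs, harvested 24 h after dosing.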
# [2] = ATG_GRE_CIS: Attagene CIS-FACTORIAL HepG2 Assay for human Glucocorticoid Response Elements (GRE) (AID 2282947); conditions: HepG2 GRE cis-reporter, Attagene multiplex mRNA; actives raise or lower the signal
# Summary of the method: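 Multiplexed cis-reporter mRNA induction, HepG2, 24 h post-dose. RT-PCR, FAM-labelled, HpaI-digested amplicons by CE. Bidirectional fit vs DMSO.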
# [3] = ATG_ISRE_CIS: Attagene CIS-FACTORIAL HepG2 Assay for human Interferon Regulatory Factor 1 (IRF1) binding to an Interferon-Stimulated Response Element (ISRE) (AID 2282948); conditions: HepG2 ISRE cis-reporter (Attagene), mRNA transcription readout; actives raise or lower the signal
# Summary of the method: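 Uses HepG2 liver cells transfected with cis-regulated reporters and measures mRNA 24 h post-dosing through RT-PCR, primer-extension labelling and capillary electrophoresis, with DMSO as negative control.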
# [4] = ATG_M_32_CIS: Attagene CIS-FACTORIAL HepG2 Assay for M32 Transcription Factor (Internal Marker) (AID 2282949); conditions: HepG2 Attagene cis-factorial M32 reporter, mRNA; actives raise or lower the signal;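 note: background control marker of the multiplexed CIS panel rather than a real target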
# Summary of the method: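 Using DMSO as baseline, bidirectional curve fits were applied to reporter mRNA signals. These came from transiently transfected HepG2 cells exposed for 24 h, with RNA analysed by RT-PCR, FAM primer extension, HpaI digestion and CE.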
# [5] = ATG_M_06_CIS: Attagene CIS-FACTORIAL HepG2 Assay for M06 Transcription Factor (Internal Marker) (AID 2282950); conditions: HepG2 Attagene CIS-FACTORIAL M06 internal marker reporter; actives raise or lower the signal
# Summary of the method: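 Measured 24 h post-dosing in transiently transfected HepG2 cells, this internal-marker endpoint reports reporter mRNA via RT-PCR with fluorescent primer extension and capillary electrophoresis. DMSO served as negative control and baseline for bidirectional fitting.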
# [6] = target: Hypoxia-inducible factor 1-alpha (Homo sapiens) (UniProt Q16665); experiment: ATG_HIF1a_CIS: Attagene CIS-FACTORIAL HepG2 Assay for human Hypoxia Inducible Factor 1 (HIF1A) (AID 2282951); conditions: HepG2 Attagene cis-factorial HIF1a reporter transcription; actives raise or lower the signal
# Sequence of Hypoxia-inducible factor 1-alpha (Homo sapiens) (Q16665 whole entry, looked up): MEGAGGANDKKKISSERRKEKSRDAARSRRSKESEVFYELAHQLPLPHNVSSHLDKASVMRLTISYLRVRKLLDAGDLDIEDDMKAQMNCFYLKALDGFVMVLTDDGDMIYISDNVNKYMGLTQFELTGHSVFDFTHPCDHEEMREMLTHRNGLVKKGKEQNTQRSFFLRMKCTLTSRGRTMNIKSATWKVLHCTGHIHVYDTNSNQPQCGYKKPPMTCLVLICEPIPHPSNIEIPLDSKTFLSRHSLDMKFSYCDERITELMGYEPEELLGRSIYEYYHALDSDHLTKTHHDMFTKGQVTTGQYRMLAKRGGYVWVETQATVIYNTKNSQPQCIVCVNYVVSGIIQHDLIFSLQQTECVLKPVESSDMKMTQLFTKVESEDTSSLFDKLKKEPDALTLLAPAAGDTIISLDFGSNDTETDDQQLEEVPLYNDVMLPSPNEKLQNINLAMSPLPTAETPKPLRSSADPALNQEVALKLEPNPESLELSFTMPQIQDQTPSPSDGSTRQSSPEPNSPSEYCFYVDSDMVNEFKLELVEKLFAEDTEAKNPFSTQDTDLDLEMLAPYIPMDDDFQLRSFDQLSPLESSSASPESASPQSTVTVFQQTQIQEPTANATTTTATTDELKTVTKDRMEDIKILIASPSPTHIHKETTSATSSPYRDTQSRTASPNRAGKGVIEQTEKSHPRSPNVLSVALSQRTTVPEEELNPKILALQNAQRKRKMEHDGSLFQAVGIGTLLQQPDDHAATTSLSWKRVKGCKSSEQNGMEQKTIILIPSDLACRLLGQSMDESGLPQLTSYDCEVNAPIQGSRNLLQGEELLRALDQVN
# Summary of the method: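 RT-PCR/capillary electrophoresis fluorescence readout of reporter transcripts from endogenous-TF-driven cis elements in transfected HepG2 cells, 24 h exposure; activity fitted in both directions against DMSO controls.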
# [7] = target: Hepatocyte nuclear factor 6 (Homo sapiens) (UniProt Q9UBC0); experiment: ATG_HNF6_CIS: Attagene CIS-FACTORIAL HepG2 Assay for human Hepatocyte Nuclear Factor 6 (HNF6) (AID 2282952); conditions: HepG2 Attagene cis-factorial HNF6 reporter transcription; actives raise or lower the signal
# Sequence of Hepatocyte nuclear factor 6 (Homo sapiens) (Q9UBC0 whole entry, looked up): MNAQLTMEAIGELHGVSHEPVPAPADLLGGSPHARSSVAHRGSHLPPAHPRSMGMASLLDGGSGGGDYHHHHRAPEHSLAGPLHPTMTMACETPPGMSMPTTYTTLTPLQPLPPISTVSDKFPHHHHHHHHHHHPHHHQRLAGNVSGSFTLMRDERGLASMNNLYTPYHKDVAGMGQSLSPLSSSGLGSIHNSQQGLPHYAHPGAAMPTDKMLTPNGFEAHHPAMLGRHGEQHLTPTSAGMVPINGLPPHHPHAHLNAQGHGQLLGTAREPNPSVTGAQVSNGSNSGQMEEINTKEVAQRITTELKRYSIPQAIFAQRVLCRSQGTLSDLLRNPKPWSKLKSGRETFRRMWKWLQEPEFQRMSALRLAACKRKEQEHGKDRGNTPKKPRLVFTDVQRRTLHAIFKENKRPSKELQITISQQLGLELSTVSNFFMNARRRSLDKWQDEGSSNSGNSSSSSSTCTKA
# Summary of the method: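 Activity values derive from bidirectional fitting against DMSO of reporter mRNA levels, measured by capillary electrophoresis of labelled RT-PCR products from HepG2 cells exposed 24 h.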
# [8] = target: Heat shock factor protein 1 (Homo sapiens) (UniProt Q00613); experiment: ATG_HSE_CIS: Attagene CIS-FACTORIAL HepG2 Assay for human Heat Shock Transcription Factor 1 (HSE) (AID 2282953); conditions: HepG2 HSE cis-reporter, Attagene RNA transcription; actives raise or lower the signal
# Sequence of Heat shock factor protein 1 (Homo sapiens) (Q00613 whole entry, looked up): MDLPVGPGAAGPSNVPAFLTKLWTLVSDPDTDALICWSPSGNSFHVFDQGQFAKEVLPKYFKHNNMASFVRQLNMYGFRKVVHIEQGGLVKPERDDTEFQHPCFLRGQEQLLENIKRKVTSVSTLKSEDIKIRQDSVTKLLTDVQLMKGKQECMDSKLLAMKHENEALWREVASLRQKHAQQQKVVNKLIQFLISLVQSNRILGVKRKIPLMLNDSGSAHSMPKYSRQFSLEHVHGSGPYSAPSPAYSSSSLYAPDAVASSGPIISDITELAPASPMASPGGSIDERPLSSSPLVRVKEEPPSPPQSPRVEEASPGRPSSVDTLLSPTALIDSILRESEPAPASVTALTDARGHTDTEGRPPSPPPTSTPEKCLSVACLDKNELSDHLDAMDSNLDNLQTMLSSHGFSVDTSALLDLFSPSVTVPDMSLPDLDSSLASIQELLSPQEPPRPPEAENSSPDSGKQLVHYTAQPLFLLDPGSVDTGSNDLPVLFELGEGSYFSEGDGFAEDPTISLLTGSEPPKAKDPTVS
# Summary of the method: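 Reporter mRNA induction in HepG2 is measured 24 h after dosing, using transiently transfected multiplexed cis-regulated reporter units. Signal comes from capillary electrophoresis of labelled RT-PCR products, with DMSO as negative control.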
# [9] = ATG_MRE_CIS: Attagene CIS-FACTORIAL HepG2 Assay for human Metal Responsive Element (MRE) (AID 2282954); conditions: HepG2 MRE cis-reporter transcription, Attagene multiplex; actives raise or lower the signal
# Summary of the method: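 Multiplexed cis-reporter assay in human HepG2 liver cells, 24 h incubation with test chemical. Reporter transcripts measured by RT-PCR and capillary electrophoresis; values from bidirectional curve fitting versus DMSO.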
Compound,outcome [1],outcome [2],outcome [3],outcome [4],outcome [5],outcome [6],outcome [7],outcome [8],outcome [9],AC50 [6],AC50 [9],AC50 [2],AC50 [8]
C=CC(=O)NCOCCCC,inactive,inactive,inactive,inactive,inactive,inactive,inactive,inactive,inactive,–,–,–,–
Oc1ccc(-c2ccccc2)c(Cl)c1,inactive,inactive,inactive,inactive,inactive,–,inactive,inactive,–,8.12 µM (active),52.9 µM (active),–,–
O=C1CCCCCCCCCCCN1,inactive,inactive,inactive,inactive,inactive,inactive,inactive,inactive,inactive,–,–,–,–
CC(C)(c1ccccc1)c1ccc(Nc2ccc(C(C)(C)c3ccccc3)cc2)cc1,inactive,inactive,inactive,inactive,inactive,inactive,inactive,inactive,inactive,–,–,–,–
Clc1cc(Cl)c(Cl)c(Cl)c1Cl,inactive,inactive,inactive,inactive,inactive,–,inactive,inactive,inactive,27.7 µM (active),–,–,–
O=C(OCCc1ccccc1)c1ccccc1,inactive,inactive,inactive,inactive,inactive,inactive,inactive,inactive,inactive,–,–,–,–
c1ccc2cnccc2c1,inactive,inactive,inactive,inactive,inactive,inactive,inactive,inactive,inactive,–,–,–,–
CCCC(CC)c1ccccc1 (stereo unspecified),inactive,inactive,inactive,inactive,inactive,inactive,inactive,inactive,inactive,–,–,–,–
O=S(=O)(O)c1ccc(N=Nc2c(O)ccc3ccccc23)cc1,inactive,inactive,inactive,inactive,inactive,–,inactive,inactive,inactive,3 µM (active),–,–,–
C=CCCCCCCCCC=O,inactive,inactive,inactive,inactive,inactive,inactive,inactive,inactive,inactive,–,–,–,–
CCC(=O)C1CC(C(C)C)CC=C1C (stereo unspecified),inactive,inactive,inactive,inactive,inactive,inactive,inactive,inactive,inactive,–,–,–,–
C=C(C)OC(C)=O,inactive,inactive,inactive,inactive,inactive,inactive,inactive,inactive,inactive,–,–,–,–
CC(C)C(=O)OCCOc1ccccc1,inactive,inactive,inactive,inactive,inactive,inactive,inactive,inactive,inactive,–,–,–,–
C=C(C)C(=O)OCCOC(=O)C(=C)C,inactive,inactive,inactive,inactive,inactive,inactive,inactive,inactive,inactive,–,–,–,–
COC(=O)C=Cc1ccccc1,inactive,inactive,inactive,inactive,inactive,inactive,inactive,inactive,inactive,–,–,–,–
COc1cc(C)ccc1O,inactive,inactive,inactive,inactive,inactive,inactive,–,inactive,inactive,–,–,–,–
CC(=O)C(C)C,inactive,inactive,inactive,inactive,inactive,inactive,inactive,inactive,inactive,–,–,–,–
CCOC(=O)/C=C\C(=O)OCC,inactive,inactive,inactive,inactive,inactive,inactive,inactive,inactive,inactive,–,–,–,–
O=C(Oc1ccccc1)c1ccccc1O,inactive,inactive,inactive,inactive,inactive,inactive,inactive,inactive,inactive,–,–,–,–
CC(=O)OCC=C(C)C,inactive,inactive,inactive,inactive,inactive,inactive,inactive,inactive,inactive,–,–,–,–

Compound,outcome [1],outcome [2],outcome [3],outcome [4],outcome [5],outcome [6],outcome [7],outcome [8],outcome [9],AC50 [6],AC50 [9],AC50 [2],AC50 [8]
c1ccc2c(c1)[nH]c1ccccc12,inactive,inactive,inactive,inactive,inactive,inactive,inactive,inactive,inactive,–,–,–,–
CCCCCCO,inactive,inactive,inactive,inactive,inactive,inactive,inactive,inactive,inactive,–,–,–,–
CCCCCCCCCC(C)=O,inactive,inactive,inactive,inactive,inactive,inactive,inactive,inactive,inactive,–,–,–,–
CC1=CC(C)C(C=O)CC1 (stereo unspecified),inactive,inactive,inactive,inactive,inactive,inactive,inactive,inactive,inactive,–,–,–,–
C[Si]1(C)O[Si](C)(C)O[Si](C)(C)O[Si](C)(C)O[Si](C)(C)O1,inactive,inactive,inactive,inactive,inactive,inactive,inactive,inactive,inactive,–,–,–,–
Nc1cccc(N)n1,inactive,inactive,inactive,inactive,inactive,inactive,inactive,inactive,inactive,–,–,–,–
Cc1c(C(=O)c2c[nH]n(C)c2=O)ccc(S(C)(=O)=O)c1C1=NOCC1,inactive,inactive,inactive,inactive,inactive,inactive,inactive,inactive,inactive,–,–,–,–
COC(=O)c1ccc(C(=O)OC)c(C(=O)OC)c1,inactive,inactive,inactive,inactive,inactive,inactive,inactive,inactive,inactive,–,–,–,–
CCCC=C(C=O)CC,inactive,inactive,inactive,inactive,inactive,inactive,inactive,inactive,inactive,–,–,–,–
C1CNCCN1,inactive,inactive,inactive,inactive,inactive,inactive,inactive,inactive,inactive,–,–,–,–
CC(C)c1ccc(O)c(C(C)C)c1,inactive,inactive,inactive,inactive,inactive,inactive,inactive,inactive,inactive,–,–,–,–
C=CC(=O)OCCCCCCCCCC,inactive,inactive,inactive,inactive,inactive,inactive,inactive,inactive,inactive,–,–,–,–
CCCCC1CCC(=O)O1 (stereo unspecified),inactive,inactive,inactive,inactive,inactive,inactive,inactive,inactive,inactive,–,–,–,–
CC(=O)OCc1ccccc1,inactive,inactive,inactive,inactive,inactive,inactive,inactive,inactive,inactive,–,–,–,–
O=C(O)CCCC(=O)O,inactive,inactive,inactive,inactive,inactive,inactive,inactive,inactive,inactive,–,–,–,–
CC(=O)OCCc1ccccc1,inactive,inactive,inactive,inactive,inactive,inactive,inactive,inactive,inactive,–,–,–,–
COC(Cc1ccccc1)OC,inactive,inactive,inactive,inactive,inactive,inactive,inactive,inactive,inactive,–,–,–,–
CCCC(C)C(=O)OCC (stereo unspecified),inactive,inactive,inactive,inactive,inactive,inactive,inactive,inactive,inactive,–,–,–,–
CCc1cccc(C)c1N,inactive,inactive,inactive,inactive,inactive,inactive,inactive,inactive,inactive,–,–,–,–
CCCCCCC=O,inactive,inactive,inactive,inactive,inactive,inactive,inactive,inactive,inactive,–,–,–,–

Compound,outcome [1],outcome [2],outcome [3],outcome [4],outcome [5],outcome [6],outcome [7],outcome [8],outcome [9],AC50 [6],AC50 [9],AC50 [2],AC50 [8]
CC(C)CO,inactive,inactive,inactive,inactive,inactive,inactive,inactive,inactive,inactive,–,–,–,–
COC(OC)(C(=O)c1ccccc1)c1ccccc1,inactive,inactive,inactive,inactive,inactive,inactive,inactive,inactive,–,–,43.5 µM (active),–,–
CCCCCCCCCCCC(=O)OCC,inactive,inactive,inactive,inactive,inactive,inactive,inactive,inactive,inactive,–,–,–,–
C=C[C@@]1(C)CC(=O)[C@]2(O)[C@@]3(C)[C@@H](O)CCC(C)(C)[C@@H]3[C@H](O)[C@H](OC(C)=O)[C@@]2(C)O1,inactive,inactive,inactive,inactive,inactive,inactive,inactive,inactive,inactive,–,–,–,–
CC=C(C)C(C)=O,inactive,–,inactive,inactive,inactive,inactive,inactive,inactive,inactive,–,–,–,–
O=C1c2ccccc2C(=O)c2cc(S(=O)(=O)O)ccc21,inactive,–,inactive,inactive,inactive,inactive,–,inactive,inactive,–,–,–,–
CCOC(=O)c1ccc(C)cc1,inactive,inactive,inactive,inactive,inactive,inactive,–,inactive,inactive,–,–,–,–
CC1=CC=C(C(C)C)CC1,inactive,–,inactive,inactive,inactive,inactive,inactive,inactive,inactive,–,–,–,–
C[Si](C)(C)N[Si](C)(C)C,inactive,–,inactive,inactive,inactive,inactive,inactive,inactive,inactive,–,–,–,–
CCCCOC(=O)CCC(C)=O,inactive,–,inactive,inactive,inactive,inactive,inactive,inactive,inactive,–,–,–,–
CCCCOCC(C)O (stereo unspecified),inactive,inactive,inactive,inactive,inactive,inactive,–,inactive,inactive,–,–,–,–
CCCCOCCOC(=O)COc1ccc(Cl)cc1Cl,inactive,inactive,inactive,inactive,inactive,inactive,–,inactive,inactive,–,–,–,–
CC1=CCC2CC1C2(C)C (stereo unspecified),inactive,–,inactive,inactive,inactive,inactive,inactive,inactive,inactive,–,–,–,–
C=C1C[C@H]2[C@@H]3C=C(C)C4=CC(=O)CC[C@]4(C)[C@H]3CC[C@]2(C)[C@@]1(OC(C)=O)C(C)=O,inactive,–,inactive,inactive,inactive,inactive,–,–,–,–,74.1 µM (active),0.057 µM (active),96.4 µM (active)
O=C(O)CC(C(=O)O)S(=O)(=O)O (stereo unspecified),inactive,inactive,inactive,inactive,inactive,inactive,–,inactive,inactive,–,–,–,–
C=CCCCCCCCCO,inactive,inactive,inactive,inactive,inactive,inactive,–,inactive,inactive,–,–,–,–
CCCCCCCO,inactive,–,inactive,inactive,inactive,inactive,inactive,inactive,inactive,–,–,–,–
CC(Cl)COP(=O)(OCC(C)Cl)OCC(C)Cl (stereo unspecified),inactive,–,inactive,inactive,inactive,inactive,inactive,inactive,inactive,–,–,–,–
